In all, about 360,000 compounds went through this assay and about 7,500 (2.1%) were called active. Another 8% or so got no clear call; they are omitted. The sample holds actives, similar compounds and a random draw of the others, so the mix is not that of the screen. The call rests on the fitted dose curve; in most records, active means well fitted cell-killing curve with a large enough effect; inconclusive means small, poorly fitted or top-dose-only effect, or effect the other way, or another doubt; inactive means no such curve, though single readings can be large or run the other way.
Assay: qHTS for induction of synthetic lethality in tumor cells producing 2HG: qHTS for the HT-1080-IDH1KD cell line;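 on activity, negative = toxicity: 0% = DMSO wells and -100% = cell-free medium wells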
Conditions: HT-1080 IDH1 knockdown viability, ATP luminescence, 48 h; series mostly up to 46.1 µM; activity, negative = toxicity: at the top concentration
Outline: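 % activity derives from luminescence (CellTiter-Glo), normalised to DMSO and no-cell wells. HT-1080-IDH1KD cells, 750/well, had 48 h compound exposure at 37 °C.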
Potency means the concentration at half of the fitted maximal effect.

| SMILES | activity, negative = toxicity | Potency |
| --- | --- | --- |
| O=C(COc1ccc(S(=O)(=O)Nc2cccc(C(F)(F)F)c2)cc1)N1CCOCC1 | -12.4% (inactive) | – |
| Nc1ncnc2c1ncn2[C@@H]1O[C@H](C(=O)N2CCSC2)[C@@H](O)[C@H]1O | 19% (inactive) | – |
| CCOC(=O)c1c(C)[nH]c(C)c1C(=O)COC(=O)/C=C/c1cccc([N+](=O)[O-])c1 | -1.39% (inactive) | – |
| COc1cc(/C=N/NC(=O)c2ccoc2C)ccc1OCCN1CCCCC1 | 3.77% (inactive) | – |
| COc1ccccc1Cc1c(-c2ccc(Cl)cc2)nc2ccc(Cl)cn12 | -22.2% (inactive) | – |
| OC[C@@H]1CN(Cc2cccs2)C[C@H](n2cnc3c(Nc4ccccc4)ncnc32)O1 | -11% (inactive) | – |
| COc1cc(C(=O)N2CCOC23CCN(Cc2ccccc2)CC3)cc(OC)c1OC | 7.44% (inactive) | – |
| Cc1ccc(C)c(NC(=S)NNC(=S)Nc2ccc(C(C)C)cc2)c1 | – | 23.1 µM (active) |
| CC(=O)C[C@@H]1OC[C@H](CO)N1S(=O)(=O)c1ccc(C)cc1 | 22.6% (inactive) | – |
| O=CNc1cc(-c2ccc(C(=O)N3CCOCC3)cc2)cn2c(-c3ccc(F)cc3)cnc12 | – | 13 µM (active) |
| O=C(COC(=O)c1cncc(Br)c1)Nc1ccc(S(=O)(=O)N2CCOCC2)cc1 | -1.98% (inactive) | – |
| O=C(Oc1ccc([N+](=O)[O-])cc1)c1ccc2ccccc2n1 | -24% (inactive) | – |
| O=C(N/N=C/c1ccc(Cl)cc1)c1nc2ccc([N+](=O)[O-])cc2c(=O)[nH]1 | 9.48% (inactive) | – |
| Cc1ccc(-c2csc(NC3OC(=O)c4ccccc43)n2)cc1 (centres undefined) | – | 11.6 µM (active) |
| NC(=O)Cn1cc(/C=N\NS(=O)(=O)c2ccccc2)c2ccccc21 | -7.45% (inactive) | – |
| COc1ccc(C2=NN(c3ccccc3)C(c3cccs3)C2)cc1 (centres undefined) | -0.443% (inactive) | – |
| Cc1cccc(CN2CCN(C3CN(Cc4cn(Cc5cc(C)cc(C)c5)nn4)S(=O)(=O)C3)CC2)c1 (centres undefined) | -26.7% (inactive) | – |
| COC(=O)Nc1nc2ccc(Sc3ccccc3)cc2[nH]1 | – | 0.82 µM (active) |
| N#CCCC(C#N)(c1cccnc1)N1CCOCC1 (centres undefined) | 5.2% (inactive) | – |
| CC1(C(=O)NS(=O)(=O)Cc2cccc(Cl)c2)CCN1C(=O)Cc1ccccc1 (centres undefined) | 0.537% (inactive) | – |

| SMILES | activity, negative = toxicity | Potency |
| --- | --- | --- |
| CCCc1cc(=O)[nH]c(SCC(=O)c2c(N)n(CC(C)C)c(=O)n(C)c2=O)n1 | – | 3.26 µM (active) |
| COc1ccc(Br)cc1/C=N/Nc1ccc(Cl)c(C(=O)O)c1 | -10.5% (inactive) | – |
| CCCCCC(=O)N1C[C@H](O)[C@@H](n2cc(COC(=O)c3ccccc3)nn2)C[C@@H]1c1ccc(C)cc1 | -9.31% (inactive) | – |
| Cc1ccc(C(=O)N[C@H](C(=O)N2CCN(c3ncccn3)CC2)C(C)C)cc1 | -5.92% (inactive) | – |
| CCOC(=O)[C@]12CCC=C1N(CCC1=CCCCC1)C(=O)[C@H](CC(=O)NCc1ccc(C)o1)C2 | -10.4% (inactive) | – |
| CC1(C(=O)NCc2ccc3c(c2)OCO3)CCN1C(=O)Cc1cccs1 (centres undefined) | 27.3% (inactive) | – |
| Brc1ccc2ncnc(NCc3cccnc3)c2c1 | -15.5% (inactive) | – |
| CCCCn1nnnc1C(c1ccccc1)N1CCN(c2ccccc2OC)CC1 (centres undefined) | 0.0985% (inactive) | – |
| COc1ccc(NC(=S)NCc2cccs2)c(OC)c1 | 6.2% (inactive) | – |
| COc1ccc(NC(=O)C(=O)NCC(=O)Nc2cccc(C(F)(F)F)c2)cc1 | 3.95% (inactive) | – |
| Cc1ccc(Cc2c(-c3ccco3)nc3ccc(Cl)cn23)cc1 | – | 16.4 µM (active) |
| COc1ccc2c(c1)C(C)=CC(C)(C)N2C(=O)Nc1ccccc1 | 6.01% (inactive) | – |
| CC(C)Cc1ccc(-c2cc3nc(NCc4cccc(Cl)c4)ccn3n2)cc1 | – | 20.6 µM (active) |
| O=C(/C=C/c1ccc([N+](=O)[O-])o1)NNC(=O)c1ccc(F)cc1 | – | 2.59 µM (active) |
| Fc1cnc(N2CCOCC2)nc1NCc1ccccc1 | 3.11% (inactive) | – |
| Cc1sc2nc(-c3ccccc3F)oc(=O)c2c1C | 0.555% (inactive) | – |
| Cc1ccc(-c2nc3ccc(Br)cn3c2Cc2ccccc2C(F)(F)F)cc1 | -27.3% (inactive) | – |
| Cc1ccccc1S(=O)(=O)NC(=O)C1(C)CCN1C(=O)Cc1ccc(Cl)cc1Cl (centres undefined) | 26.8% (inactive) | – |
| CC(C)/C=N/NC(=O)c1cc(Br)ccc1O | 4.46% (inactive) | – |
| Clc1ccc(CN2CCN(/N=C/c3cccnc3)CC2)cc1 | 3.89% (inactive) | – |

| SMILES | activity, negative = toxicity | Potency |
| --- | --- | --- |
| COc1ccc(C(C)C)cc1-c1ccc2nncn2c1 | 3.86% (inactive) | – |
| CC1=C(C(=O)N2CCOCC2)CC(CC(=O)NCC2CCCCC2)C(=O)N1Cc1ccc(F)cc1 (centres undefined) | -8.15% (inactive) | – |
| Cn1c(NCc2cccnc2)nc2cc(-c3ccc(F)cc3)sc2c1=O | 0.818% (inactive) | – |
| Cc1ccccc1N1C(=O)C2ON(c3ccccc3)C(c3ccncc3)C2C1=O (centres undefined) | 4.69% (inactive) | – |
| CCOC(=O)c1c(C)nc2c(c1C)c(=O)oc1ccccc12 | 13.5% (inactive) | – |
| COc1ccccc1N1CCN(C(=O)c2c(-c3c(Cl)cccc3Cl)noc2C)CC1 | -2.34% (inactive) | – |
| O=[N+]([O-])c1ccccc1S(=O)(=O)Nc1cccc2cccnc12 | – | 11.6 µM (active) |
| COc1ccc(CS(=O)/C(Cl)=C(/Cl)C(=O)Nc2ccc(OC)nc2)cc1 (centres undefined) | – | 18.4 µM (active) |
| COc1cc2nnn(-c3ccncc3)c2cc1OC | 9.52% (inactive) | – |
| O=C(CCl)N(Cc1cccc([N+](=O)[O-])c1)c1cccc(Cl)c1 | – | 4.61 µM (active) |
| CC(=O)Nc1cc(-c2cccc(CO)c2)cn2c(-c3cccc(C(F)(F)F)c3)cnc12 | 5.47% (inactive) | – |
| O=C(CN1C(=O)NC2(CCc3ccccc32)C1=O)NC1CCCCC1 (centres undefined) | 0.155% (inactive) | – |
| COc1ccc(CNc2ncnc3ccccc23)cc1 | -4.12% (inactive) | – |
| O=C(Nc1ccc(Cl)cc1)Nc1nnc(/C=C/c2ccccc2)s1 | -6.97% (inactive) | – |
| CCc1nc(C)cn1S(=O)(=O)c1cc([N+](=O)[O-])ccc1Cl | – | 3.26 µM (active) |
| O=C(/C=C/[C@H]1O[C@@H](n2ccc(=O)[nH]c2=O)[C@H](O)[C@@H]1O)NCc1ccccn1 | 18.2% (inactive) | – |
| O=C1C(=O)N(c2ccccc2)C(c2ccccc2)C1c1ccccc1 (centres undefined) | -0.624% (inactive) | – |
| CSc1ccccc1-c1nnc(-c2ccc(Cl)cc2)o1 | -1.6% [at 9.24 µM] (inactive) | – |
| Cc1ccc(C)n1NC(=O)c1ccc([N+](=O)[O-])cc1 | -6.65% (inactive) | – |

Source: PubChem BioAssay AID686971 (National Center for Advancing Translational Sciences (NCATS), 2013)
